Results published in PubChem BioAssay (NCATS).
Records with an inconclusive call do not appear. Calls of active or inactive are those of the source. Unless noted, the call rests on the fitted dose curve; in most records, active means well fitted curve in the direction sought with a large enough effect; inconclusive means small, poorly fitted or top-dose-only effect, or another doubt; inactive means no such curve, though single readings can be large; an effect the other way counts as inactive or inconclusive.

Tests used:
[1] = molecular target: Rap guanine nucleotide exchange factor 3 (Homo sapiens) (UniProt O95398); test: Confirmatory qHTS for antagonist of cAMP-regulated guanine nucleotide exchange factor 3 (EPAC1) (AID 1645880); conditions: EPAC1 Rap1B-BODIPY-GDP exchange, fluorescence; activity, negative = inhibition: at 115 µM (top of the series); further: nearly all actives have a fitted effect of over 55% in size; further: potency means the concentration at half of the fitted maximal effect;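 on activity, negative = inhibition: plate controls were DMSO only for no effect and full effect of the ATA control for full effect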
Rap guanine nucleotide exchange factor 3 (Homo sapiens), sequence (O95398 whole entry, looked up): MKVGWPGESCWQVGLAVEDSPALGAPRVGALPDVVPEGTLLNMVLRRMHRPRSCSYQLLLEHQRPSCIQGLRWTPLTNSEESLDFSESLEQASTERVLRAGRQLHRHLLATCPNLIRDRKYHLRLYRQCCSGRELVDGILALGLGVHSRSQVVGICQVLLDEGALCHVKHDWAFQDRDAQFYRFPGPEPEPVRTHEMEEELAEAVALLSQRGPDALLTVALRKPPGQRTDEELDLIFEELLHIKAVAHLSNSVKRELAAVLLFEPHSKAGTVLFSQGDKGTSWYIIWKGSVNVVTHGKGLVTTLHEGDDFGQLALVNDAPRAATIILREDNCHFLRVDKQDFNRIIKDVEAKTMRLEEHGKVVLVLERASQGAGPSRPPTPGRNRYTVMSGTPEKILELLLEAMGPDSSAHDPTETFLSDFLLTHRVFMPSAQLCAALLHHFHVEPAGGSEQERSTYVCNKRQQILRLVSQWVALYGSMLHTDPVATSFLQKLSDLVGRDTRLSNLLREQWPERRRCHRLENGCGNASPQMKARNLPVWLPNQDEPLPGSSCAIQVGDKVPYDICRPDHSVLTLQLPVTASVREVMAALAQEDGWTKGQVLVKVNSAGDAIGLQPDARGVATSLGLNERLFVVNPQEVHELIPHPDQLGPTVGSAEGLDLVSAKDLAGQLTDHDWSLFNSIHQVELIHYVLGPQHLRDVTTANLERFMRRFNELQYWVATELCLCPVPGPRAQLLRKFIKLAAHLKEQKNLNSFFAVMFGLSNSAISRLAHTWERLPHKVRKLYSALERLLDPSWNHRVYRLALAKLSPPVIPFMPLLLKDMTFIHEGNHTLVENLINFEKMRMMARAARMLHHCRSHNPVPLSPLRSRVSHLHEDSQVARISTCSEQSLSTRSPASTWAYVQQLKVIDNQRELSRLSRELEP
Outline: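 Nucleotide exchange uses 100 nM EPAC1, 250 nM RAP1B-BODIPY-GDP and 50 uM GDP, with compounds in a concentration-titration series. After 5 min at room temperature, fluorescence (480 nm ex/540 nm em) is read every 5 min for 30 min. Data are normalized to control ATA and DMSO.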

[2] = molecular target: Rap guanine nucleotide exchange factor 3 (Homo sapiens) (UniProt O95398); test: Confirmatory qHTS for agonist of cAMP-regulated guanine nucleotide exchange factor 3 (EPAC1) (AID 1645881);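 further: EPAC1 catalysed release of BODIPY-GDP from Rap1B seen as fluorescence loss; 100% = effect of cAMP agonist control; nearly all actives have a fitted effect of over 75% in size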
[3] = molecular target: Rap guanine nucleotide exchange factor 4 (Homo sapiens) (UniProt Q8WZA2); test: Confirmatory qHTS for agonist of cAMP-regulated guanine nucleotide exchange factor 4 (EPAC2) (AID 1645884);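 further: nucleotide exchange releases bodipy-GDP from Rap1 and this lowers its fluorescence; on the % scale 0 is the no-effect control and ±100 the full control effect; nearly all actives have a fitted effect of over 65% in size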
Rap guanine nucleotide exchange factor 4 (Homo sapiens), sequence (Q8WZA2 whole entry, looked up): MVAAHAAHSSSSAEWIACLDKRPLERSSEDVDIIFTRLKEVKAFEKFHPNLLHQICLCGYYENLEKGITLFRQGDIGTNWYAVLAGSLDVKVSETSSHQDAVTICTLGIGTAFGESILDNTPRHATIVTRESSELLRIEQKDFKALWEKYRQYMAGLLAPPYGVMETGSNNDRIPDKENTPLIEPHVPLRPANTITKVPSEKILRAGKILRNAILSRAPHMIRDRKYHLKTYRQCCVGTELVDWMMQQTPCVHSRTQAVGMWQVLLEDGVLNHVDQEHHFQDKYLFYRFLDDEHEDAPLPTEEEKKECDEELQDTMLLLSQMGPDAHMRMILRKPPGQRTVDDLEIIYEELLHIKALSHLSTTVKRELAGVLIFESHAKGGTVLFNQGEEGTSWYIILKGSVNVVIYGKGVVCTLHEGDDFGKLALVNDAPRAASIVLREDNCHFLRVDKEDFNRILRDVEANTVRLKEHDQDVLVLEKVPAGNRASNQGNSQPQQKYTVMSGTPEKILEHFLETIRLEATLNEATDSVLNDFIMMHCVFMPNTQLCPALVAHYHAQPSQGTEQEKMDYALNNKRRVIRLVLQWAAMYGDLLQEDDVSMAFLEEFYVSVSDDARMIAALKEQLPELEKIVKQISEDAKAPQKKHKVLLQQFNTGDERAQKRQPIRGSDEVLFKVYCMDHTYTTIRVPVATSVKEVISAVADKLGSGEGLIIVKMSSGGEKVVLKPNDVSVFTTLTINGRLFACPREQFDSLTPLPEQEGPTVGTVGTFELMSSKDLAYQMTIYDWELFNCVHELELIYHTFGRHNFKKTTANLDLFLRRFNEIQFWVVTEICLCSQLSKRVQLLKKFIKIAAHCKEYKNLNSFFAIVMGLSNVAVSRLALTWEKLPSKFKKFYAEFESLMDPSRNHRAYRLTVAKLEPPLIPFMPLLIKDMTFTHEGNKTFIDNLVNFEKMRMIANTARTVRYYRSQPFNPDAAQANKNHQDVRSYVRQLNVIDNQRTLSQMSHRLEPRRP

[4] = molecular target: Rap guanine nucleotide exchange factor 4 (Homo sapiens) (UniProt Q8WZA2); test: Confirmatory qHTS for antagonist of cAMP-regulated guanine nucleotide exchange factor 4 (EPAC2) (AID 1645885); further: nearly all actives have a fitted effect of over 25% in size; on activity change, negative = inhibition: on the % scale 0 is the no-effect control and ±100 the full control effect
[5] = molecular target: Rap guanine nucleotide exchange factor 3 (Homo sapiens) (UniProt O95398); test: Counterscreen qHTS for antagonist of cAMP-regulated guanine nucleotide exchange factor 3 (EPAC1) (AID 1645888);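 further: fluorescence loss as bound BODIPY-GDP is released from Rap1B; % of control where 0% means no effect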
Outline: (§1)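 Rap1B–BODIPY-GDP (250 nM) with 50 uM GDP; compounds pin-transferred to 9.74 nM–152 uM final (activator) or from 7.32 nM upwards (inhibitor). Fluorescence Ex/Em 480/540 nm read at 5 and 30 min, then after adding cAMP or buffer, at room temperature.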

[6] = molecular target: Rap guanine nucleotide exchange factor 3 (Homo sapiens) (UniProt O95398); test: Counterscreen qHTS for agonist of cAMP-regulated guanine nucleotide exchange factor 3 (EPAC1) (AID 1645889); further: % of control where 0% means no effect; nearly all actives have a fitted effect of over 40% in size
Outline: as §1

[7] = molecular target: Catechol O-methyltransferase (Homo sapiens) (UniProt P21964); test: Confirmatory Screen for Target Class Profiling of Small Molecule Inhibitors of Methyltransferases (AID 1745852; calls by dose curve; further: potency means the concentration at half of the fitted maximal effect); conditions: MTase-Glo luminescence, SAH detection, recombinant enzyme; measured here: COMT max response; stronger effect = lower value
Catechol O-methyltransferase (Homo sapiens), sequence (P21964 whole entry, looked up): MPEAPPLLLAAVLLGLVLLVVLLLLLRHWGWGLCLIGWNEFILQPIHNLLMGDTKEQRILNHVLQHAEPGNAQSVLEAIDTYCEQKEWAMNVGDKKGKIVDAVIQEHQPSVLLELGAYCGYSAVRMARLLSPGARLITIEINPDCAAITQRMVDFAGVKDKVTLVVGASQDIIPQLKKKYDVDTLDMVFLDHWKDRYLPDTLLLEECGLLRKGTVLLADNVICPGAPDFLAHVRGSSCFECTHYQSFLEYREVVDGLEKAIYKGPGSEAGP

[8] = molecular target: Guanidinoacetate N-methyltransferase (Homo sapiens) (UniProt Q14353); test: as above; conditions: activity change, negative = inhibition: at 57.3 µM (top of the series) unless noted
[9] = molecular target: Nicotinamide N-methyltransferase (Homo sapiens) (UniProt P40261); test: as above; conditions: MTase-Glo luminescence, SAH detection, recombinant enzyme; measured here: NNMT max response; stronger effect = lower value
Nicotinamide N-methyltransferase (Homo sapiens), sequence (P40261 whole entry, looked up): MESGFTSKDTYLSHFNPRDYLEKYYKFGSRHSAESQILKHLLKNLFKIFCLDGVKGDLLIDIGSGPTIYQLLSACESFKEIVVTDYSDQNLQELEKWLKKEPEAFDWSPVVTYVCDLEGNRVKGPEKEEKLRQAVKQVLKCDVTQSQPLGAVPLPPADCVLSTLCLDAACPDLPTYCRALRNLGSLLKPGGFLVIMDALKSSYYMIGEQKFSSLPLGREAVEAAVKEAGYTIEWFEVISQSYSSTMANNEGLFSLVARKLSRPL

[10] = molecular target: Phenylethanolamine N-methyltransferase (Homo sapiens) (UniProt P11086); test: as above; conditions: MTase-Glo luminescence, SAH detection, recombinant enzyme; measured here: PNMT max response; stronger effect = lower value
Phenylethanolamine N-methyltransferase (Homo sapiens), sequence (P11086 whole entry, looked up): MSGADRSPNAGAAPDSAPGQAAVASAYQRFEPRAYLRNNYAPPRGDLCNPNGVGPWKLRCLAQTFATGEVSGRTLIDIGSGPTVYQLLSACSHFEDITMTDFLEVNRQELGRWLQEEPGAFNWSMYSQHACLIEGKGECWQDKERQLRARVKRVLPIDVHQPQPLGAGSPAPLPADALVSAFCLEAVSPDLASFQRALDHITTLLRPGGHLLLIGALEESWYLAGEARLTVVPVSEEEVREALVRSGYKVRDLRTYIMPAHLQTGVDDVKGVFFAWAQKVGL

CCCCn1cc2c(c1-c1ccccc1Br)c(=O)n(C)c(=O)n2C
inactive: Potency [1] | Potency [2] | Potency [3] | Potency [4] | Potency [5] | Potency [6]

COc1cc(NS(=O)(=O)c2cc3[nH]c(=O)c(=O)[nH]c3cc2C)cc(OC)c1OC
inactive: Potency [1] | Potency [2] | activation [3] 2.04% [at 17.1 µM, percent relative to cAMP agonist control] | Potency [4] | activity change, negative = inhibition [5] -5.07% [at 30.8 µM] | activation [6] 12.2% [at 30.8 µM]

O=C1NC(=S)S/C1=C\c1coc2ccc(O)cc2c1=O
active: Potency [1] 39.8 µM
inactive: Potency [2] | activation [3] 11% [at 17.1 µM, percent relative to cAMP agonist control] | Potency [4] | activity change, negative = inhibition [5] -13.4% [at 30.8 µM] | activation [6] -0.252% [at 30.8 µM]

CCCc1cc2c(-c3ccccc3)cc(=O)oc2cc1OCc1ccc(C(=O)O)o1
-57.8%: activity [9]
-44.4%: activity [7]
inactive: Potency [2] | Potency [3] | Potency [4] | Potency [5] | Potency [6]
-42%: activity [10]
active: Potency [1] 75.7 µM | Potency [8] 24.1 µM

Cc1ccccc1NC1c2ccccc2C(=O)N1Cc1ccco1 (centres undefined)
inactive: Potency [1] | Potency [2] | activation [3] 2.58% [at 17.1 µM, percent relative to cAMP agonist control] | Potency [4] | activity change, negative = inhibition [5] -11.4% [at 30.8 µM] | activation [6] 17.8% [at 30.8 µM]

CSc1ccc(CCNC(=O)c2csc3c2CCCCC3)cc1
inactive: Potency [1] | Potency [2] | Potency [3] | outcome [4] inactive [at 12.7 µM] | Potency [5] | Potency [6]

CCOc1cc(/C=C2\SC(=S)N(NS(=O)(=O)c3ccc(C)cc3)C2=O)ccc1O
active: Potency [1] 19 µM
inactive: Potency [2] | Potency [3] | Potency [4] | Potency [5] | Potency [6]

COc1cccc(CN(C)CC(=O)Nc2c(C)cccc2C(C)C)c1
inactive: Potency [1] | Potency [2] | activation [3] 9.26% [at 17.1 µM, percent relative to cAMP agonist control] | Potency [4] | activity change, negative = inhibition [5] -8.13% [at 30.8 µM] | activation [6] 14.6% [at 30.8 µM]

Cc1ccc(C)c(S(=O)(=O)N2CCN(C(=O)CCc3nc4ccccc4c(=O)[nH]3)CC2)c1
inactive: Potency [1] | Potency [2] | activation [3] 4.63% [at 17.1 µM, percent relative to cAMP agonist control] | Potency [4] | activity change, negative = inhibition [5] -11.5% [at 30.8 µM] | activation [6] 23.6% [at 30.8 µM]

COC(=O)c1cc2ccsc2n1Cc1cccc(F)c1
inactive: Potency [1] | Potency [2] | Potency [3] | Potency [4] | Potency [5] | Potency [6]
